Consider 40 molecules from PubChem BioAssay (NCI).

The panel holds about 83,000 compounds, 20% with a hit somewhere; the sample as a whole holds those more often.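 Compound tested at a single concentration for 48 hours in 96-well plates; a percent growth value below 10 was scored as active.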 Values without a mark were called inactive. Calls of active or inactive are those of the source.

This experiment deals with HL-60(TB) leukemia. Put plainly: NCI-60 one-dose screen, 48 h (100 = growth as untreated, 0 = no growth, -100 = all killed). Conditions: 10 µM unless noted.
In the case of `C=CC(=O)N[C@@H](Cc1ccc(-c2cc(Cl)cc(Cl)c2)cc1)[C@@H](O)[C@H](O)C(=O)O`, the growth was 95.9%.

In the case of `COC(=O)[C@]12CC[C@@H](C)[C@H](C)[C@@H]1C1=CC[C@@H]3[C@@]4(C)C(C=O)=C[C@@](C)(COC(=O)c5ccco5)[C@@H]4C(=O)C[C@@]3(C)[C@]1(C)CC2`, the growth was 10.1%.

For the molecule `Nc1nc(N)c2nc(-c3cccc(O)c3)c(-c3cccc(O)c3)nc2n1`, the growth was 120%.

In the case of `CN1CCN(C2=C(Cl)C(=O)c3ccccc3C2=O)CC1`, the growth was 24.8%.

As to `COc1ccccc1/C(C)=N/NC(=O)CSc1nc2ccccc2c(=O)n1Cc1ccc(S(N)(=O)=O)cc1`, the growth is 101%.

Consider `COc1ccc(Cc2nnc(Nc3nc4ccccc4s3)s2)cc1`, for which the growth was -32.7% (active).

As for `CCCCc1nc(Cl)c(C2CC(c3ccc(Cl)cc3)=NN2c2cc(Cl)cc(Cl)c2)[nH]1` (stereo not given), the growth is 35.4%.

With `CCC(=O)Nc1cc2c(cc1Cl)-c1ccccc1C2`, the growth is 39.4%.

Turning to `CC(=O)NNC(=S)/N=C\C(C(=O)c1ccccc1)=C(/O)c1ccccc1`, the growth was 103%.

Consider `COc1ccc(C2=CC(c3cc(OC)c(OC)c(OC)c3)n3ncnc3N2)cc1` (stereo not given), for which the growth is -29.9% (active).

Consider `CCN(CC)CC(O)CNc1ccc(NCC2CO2)c2c1C(=O)c1ccccc1C2=O` (stereo not given), for which the growth was -25.2% (active).

`O=C(/C=C/c1ccc(F)cc1)c1ccc(NC(=O)N2CCN(c3cc4c(cc3F)c(=O)c(C(=O)O)cn4C3CC3)CC2)cc1`: the growth was 98.1%.

Consider `CN(C)c1ccc([C@@H](C(=O)Nc2cccc([N+](=O)[O-])c2)N(C(=O)c2cc3ccccc3[nH]2)c2cccc([N+](=O)[O-])c2)cc1`, for which the growth was 97.8%.

With `CN(C)Cc1c(-c2ccccc2)[nH]c2ccccc12`, the growth was 92.9%.

Regarding `O=C1Nc2ccccc2/C1=C/C(=N/c1nnc(-c2ccc(Cl)cc2)s1)c1ccccc1`, the growth is -31.8% (active).

`COc1ccccc1/C=C\C(=O)c1ccccc1`: the growth was 48.3%.

Turning to `C/C(Cc1ccc(Cl)cc1)=C(\c1ccc(OCCN2CCCCCC2)cc1)c1ccc(OC(=O)C2CCCCC2)cc1`, the growth was 17.6%.

As for `COc1ccc(-c2[nH]c3ccc(OC)cc3c2/C=C(\C#N)S(=O)(=O)c2ccccc2)cc1`, the growth was 8.54% (active).

Regarding `O=C(Nc1ccncc1)C(=O)c1cn(S(=O)(=O)c2cccc(F)c2)c2ccccc12`, the growth was -9.88% (active).

As for `CCOC(=O)c1c(C)c2c(n1C)CSc1cc(S(=O)(=O)c3ccccc3)c(=O)[nH]c1-2`, the growth is 25% [100 µM].

Turning to `CCCCCCCCC(=O)Nc1ccc(O)cc1`, the growth was 61.5%.

For `COc1cccc(-c2nc3sccn3c2-c2ccnc(NCCCNS(=O)(=O)c3cccc(Cl)c3)c2)c1`, the growth is -9.87% (active).

Turning to `COCCOCCCl`, the growth was 110%.

With `CSc1[nH]c(=O)ncc1F`, the growth is 106%.

Turning to `C=C[C@@H]1C[C@@H]2Cc3c(C)cc(C)cc3N1O2`, the growth was 0.0364% (active).

Consider `COc1ccc(C(=O)Cn2c(C(=O)c3ccccc3)nc3ccccc32)cc1`, for which the growth is -27.5% (active).

For the molecule `COc1cc(C2C3=C(COC3=O)N(CCO)c3cc4c(cc32)OCCO4)cc(OC)c1O` (stereo not given), the growth was -9% (active).

Turning to `c1ccc(-c2[nH]c3ccccc3c2-c2ccccc2)cc1`, the growth was 78.7%.

`NS(=O)(=O)c1ccc(N2N=C(c3ccc(-c4ccccc4)cc3)CC2c2ccc(Cl)cc2)cc1` (stereo not given): the growth was 86.5%.

For `O=C(Nc1ccccc1)Nc1ccccc1CNc1nc(Nc2ccc(OCCN3CCCC3)cc2)ncc1Cl`, the growth is -31.2% (active).

For `c1cc(NCCCCN2CCOCC2)c2ccc3c(ccc4c(NCCN5CCOCC5)ccnc43)c2n1`, the growth was 47.2%.

With `COC(=O)c1cccc(Br)c1`, the growth was 81.6%.

Regarding `COc1ccc(/C=N\Nc2nc(SCC(C)C)nc(-c3ccc(OC)cc3)c2C#N)cc1`, the growth is 35.8%.

In the case of `CCSc1ccnc(N)n1`, the growth was 108%.

Regarding `COC(=O)/C=C1/SC(=Nc2ccc(C(F)(F)F)cc2)N(CCc2c[nH]c3ccc(O)cc23)C1=O`, the growth is -33.1% (active).

On to `COc1cc(-c2nn(-c3cccc(NC(=O)NCCNC(=O)c4cccc(C(F)(F)F)c4)c3)cc2-c2ccncc2)ccc1Cl`, for which the growth is 16.8%.

For the molecule `CC1CCN(C(=O)CSc2nc3sc4c(c3c(=O)[nH]2)CCCC4)CC1`, the growth was 102%.

As to `CC(=O)NCNC(C)=O`, the growth is 113%.

As for `Cn1c(=O)n(C)c2cc(CNCCNc3ccnc4cc(Cl)ccc34)ccc21`, the growth was 35.4%.

With `COc1cc(-c2nn(C(=O)NCCN3CCN(C)CC3)cc2-c2ccncc2)ccc1Cl`, the growth was 93.2%.
